TEAD-YAP inh – TEAD-YAP interaction inhibition | HEK-TIYL cells, TEAD-Gal4/YAP UAS-luciferase luminescence | AID 1259422 | inhibition, % at 9.12 µM | 1.4% of 640,000 active; in the data active = inhibition above about 32%
FBW7 act – activators of human E3 ligase FBW7. Q969H0. AlphaScreen FBW7–phospho-cyclin E peptide binding, activator screen. normalized activity (activation), % at 26.1 µM. 0.13% of 650,000 active; in the data active = normalized activity above about 1.9%;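 note: purified mutant Fbw7 with reduced substrate affinity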
MITF primary – human MITF inhibition, primary screen | O75030 | AlphaScreen MITF homodimerization, bead proximity signal | inhibition, % at 2.6 µM | 0.91% of 650,000 active | AID 1259374; in the data active = inhibition above about 50%
Target sequence (O75030 whole entry, looked up): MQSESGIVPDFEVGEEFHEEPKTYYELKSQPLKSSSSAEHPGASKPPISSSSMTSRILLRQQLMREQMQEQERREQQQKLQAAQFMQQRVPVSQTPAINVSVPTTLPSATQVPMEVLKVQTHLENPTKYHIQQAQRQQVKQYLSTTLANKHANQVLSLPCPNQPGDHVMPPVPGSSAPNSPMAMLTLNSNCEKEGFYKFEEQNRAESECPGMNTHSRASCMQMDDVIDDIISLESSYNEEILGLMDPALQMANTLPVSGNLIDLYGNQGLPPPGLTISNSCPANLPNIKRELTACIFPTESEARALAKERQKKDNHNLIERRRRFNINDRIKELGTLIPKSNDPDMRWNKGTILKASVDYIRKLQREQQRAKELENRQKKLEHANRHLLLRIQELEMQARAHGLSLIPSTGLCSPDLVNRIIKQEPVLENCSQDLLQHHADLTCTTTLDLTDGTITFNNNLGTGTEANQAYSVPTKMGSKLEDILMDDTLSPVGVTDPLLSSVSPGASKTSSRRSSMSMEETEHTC
GPR151 activ – activators of human GPR151. Q8TDV0. PathHunter beta-arrestin GPR151 cells, luminescence. activation, % at 11.2 µM. 1% of 650,000 active; in the data active = activation above about 4.9%
GPR151 conf act – confirmation of human GPR151 activators. shares compounds with GPR151 activ. GPR151 PathHunter beta-arrestin cells, luminescence, 90 min; % of EA-reagent control over plate median. activation, % at 11.2 µM. 6,700 tested, under 10 active. AID 1508609;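 active = mean percent activation across replicates above the confirmation screen cutoff of 4.91%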
GPR119 ag – GPR119 activation, counter-screen for GPR151 activators | shares compounds with GPR151 activ | GPR119 PathHunter beta-arrestin cells, luminescence, 90 min; 0 = compound-well median, 100 = enzyme-acceptor control | activation, % at 11.2 µM | 0.3% of 6,700 active | AID 1508611;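 active = mean percent activation in the counterscreen above 29.09%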;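 note: counterscreen on off-target GPR119 to flag nonselective hits from the GPR151 activator screen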
Each line names hits and unclear results; the compound was inactive in the other large screens (follow-up assays come after a bar, where shown); ! = not active in a repeat. Only some compounds are listed: those with a hit (about 3.5% of all), similar ones and a draw of the others.

O=S(=O)(N/N=C/c1cccc(Cl)c1)c1ccc(Cl)cc1	GPR151 activ 5.2 | GPR151 conf act inactive | GPR119 ag inactive
Cc1ccc2c(c1)CN(CCNC(=O)CCc1ccc(=O)[nH]n1)CC(C)O2 (stereo not drawn)	GPR151 activ 5.3 | GPR151 conf act inactive | GPR119 ag inactive
COc1ccc(C(=O)Cn2c(=N)n(Cc3ccc(C)cc3)c3ccccc32)cc1	none
Cc1nc2ccccc2c(=O)n1CC(=O)N1CCOCC1	none
CC(=O)c1c(C)[nH]c(C(=O)COc2cc(C)cc(C)c2)c1C	GPR151 activ 5.6 | GPR151 conf act inactive | GPR119 ag inactive
CN(C)c1ccc(/C=C2\N=C(c3ccc(Br)o3)OC2=O)cc1	none
COC(=O)C(Cc1cc(Cl)ccc1Cl)SC#N (stereo not drawn)	GPR151 activ 9.7 | GPR151 conf act inactive | GPR119 ag inactive
S=C(NCc1ccccn1)Nc1cccc(Cl)c1	GPR151 activ 10.0 | GPR151 conf act inactive | GPR119 ag inactive
Cc1ccc(NS(=O)(=O)c2ccc(NC=O)cc2)cc1C	GPR151 activ 5.8 | GPR151 conf act inactive | GPR119 ag inactive
Nc1nc(SCc2nc(-c3ccccc3)no2)[nH]c(=O)c1-c1ccccc1	GPR151 activ 6.0 | GPR151 conf act inactive | GPR119 ag inactive
COc1ccc(S(=O)(=O)N2CCCCC2)cc1[N+](=O)[O-]	GPR151 activ 5.0 | GPR151 conf act inactive | GPR119 ag inactive
CCCCN(C)CCCN(Cc1cccs1)C(=S)Nc1c(C)cccc1C	none
CCOC(=O)C1(Cc2ccc(Cl)cc2)CCN(CCO)CC1	none
Cc1cc2ncn(CCC(=O)NC(C)(C)C)c2cc1C	GPR151 activ 5.3 | GPR151 conf act inactive | GPR119 ag inactive
O=C(NC1CC1)c1ccc(-c2ccc(N3CCOCC3)nc2)s1	none
COc1cc(C)c2c(c1)O/C(=C\c1ccc(OC)c(OC)c1OC)C2=O	GPR151 activ 7.5 | GPR151 conf act inactive | GPR119 ag inactive
O=C(Cn1c(=O)oc2ccccc21)NCc1cccc(F)c1	GPR151 activ 9.5 | GPR151 conf act inactive | GPR119 ag inactive
CN(CC(=O)NC1CCCCCC1)S(=O)(=O)c1ccccc1	GPR151 activ 8.6 | GPR151 conf act inactive | GPR119 ag inactive
CC(=O)Nc1ccc(OCC(O)CNC2CCCC2)cc1 (stereo not drawn)	GPR151 activ 5.5 | GPR151 conf act inactive | GPR119 ag inactive
Cc1ccc(-n2nc3c(c2NC(=O)c2ccc(Cl)c([N+](=O)[O-])c2)CS(=O)C3)c(C)c1 (stereo not drawn)	none
Cc1ccc(N(CC(=O)NCCC(C)C)C(=O)CCC(=O)Nc2ccccn2)cc1	GPR151 activ 6.3 | GPR151 conf act inactive | GPR119 ag inactive
O=C(O)COc1ccc(C2C3=C(CCCC3=O)NC3=C2C(=O)CCC3)cc1	none
COC(=O)c1ccc(NC(=O)Cn2cnc3c(cnn3-c3cccc(C)c3C)c2=O)cc1	GPR151 activ 8.8 | GPR151 conf act inactive | GPR119 ag inactive
CC(=O)NCc1ccc(-c2nc3ccccc3s2)cc1	none
O=C(Cc1ccccc1)Nc1sc2c(c1C(=O)O)CCCC2	none
Cc1nc2sccn2c(=O)c1S(=O)(=O)N1CCC(Cc2ccccc2)CC1	GPR151 activ 6.2 | GPR151 conf act inactive | GPR119 ag inactive
C(=N\Nc1nc2ccccc2[nH]1)/c1cccc(/C=N/Nc2nc3ccccc3[nH]2)c1	none
CCOCCOC(=O)C1=C(C)Nc2ccc(C)cc2S1	GPR151 activ 12.7 | GPR151 conf act inactive | GPR119 ag inactive
O=[N+]([O-])c1cc(Cl)ccc1S(=O)(=O)Nc1ccc2ccccc2c1	none
COc1cccc(-c2ccc(=O)n(CC(=O)Nc3ccc(Cl)c(C(F)(F)F)c3)n2)c1	GPR151 activ 18.4 | GPR151 conf act inactive | GPR119 ag inactive
CNCCOc1cccc(OC(C)C)c1	GPR151 activ 4.9 | GPR151 conf act inactive | GPR119 ag inactive
CCOc1ncccc1C(=O)NC1(C)CCS(=O)(=O)C1 (stereo not drawn)	GPR151 activ 6.2 | GPR151 conf act inactive | GPR119 ag inactive
CCCCSc1nnc2c(n1)OC(c1ccccc1OCC(=O)OCC)Nc1ccccc1-2 (stereo not drawn)	GPR151 activ 5.1 | GPR151 conf act inactive | GPR119 ag inactive
CCOC(=O)/C(=C/Nc1ccc(OC)cc1)[N+](=O)[O-]	none
O=C(Nn1c(-c2cccs2)nc2ccccc2c1=O)c1cc(Cl)ccc1[N+](=O)[O-]	none
CCOc1ccc(/C=C(/C#N)C(=O)Nc2ccc(O)cc2)cc1OCC	none
CC(=O)c1ccc(NC(=O)c2cc3cc([N+](=O)[O-])ccc3oc2=O)cc1	none
COCc1cc(C)nc2oc(C(=O)c3ccccc3)c(N)c12	GPR151 activ 5.7 | GPR151 conf act inactive | GPR119 ag inactive
CCOc1ccc(-c2[nH]ncc2CNCCOC)cc1Cl	none
CN(CCc1ccccn1)c1ncnc2c1cnn2-c1ccc(Cl)cc1	none
CCOc1ccc(N(CC(=O)Nc2cccc([N+](=O)[O-])c2C)S(C)(=O)=O)cc1	none
Cc1ccccc1Cc1c(C)nc2nc(SCc3cc(=O)n4cc(Br)ccc4n3)nn2c1C	none
Cc1ccc(CNC(=O)CCCn2c(=O)c3ccccc3n(CC(N)=O)c2=O)cc1	GPR151 activ 5.2 | GPR151 conf act inactive | GPR119 ag inactive
O=C(Nc1cccc(F)c1F)C1CC(O)CN1C(=O)Nc1ccccc1 (stereo not drawn)	none
CCN(CCn1cccn1)c1nc2nonc2nc1NCc1ccccc1	GPR151 activ 6.5 | GPR151 conf act inactive | GPR119 ag inactive
Oc1ccccc1-c1nc(-c2ccccc2)cc(-c2cccs2)n1	none
COc1cc(Br)cc2cc(C(=O)Nc3ccc(O)cc3)c(=O)oc12	GPR151 activ 7.6 | GPR151 conf act inactive | GPR119 ag inactive
COc1ccc(S(=O)(=O)NNC(=O)Nc2ccc(Cl)cc2)cc1	GPR151 activ 8.3 | GPR151 conf act inactive | GPR119 ag inactive
COc1ccc(/C=C/C(=O)N2c3ccc(OC)cc3C(C)=CC2(C)C)cc1	none
Cc1ccc(NC(=O)CSc2nc3c(c(=O)n2C)SCC3)c(C)c1	GPR151 activ 7.4 | GPR151 conf act inactive | GPR119 ag inactive
CCc1cccc(CC)c1NC(=O)CN1C(=O)NC2(CCCCC2C)C1=O (stereo not drawn)	GPR151 activ 6.2 | GPR151 conf act inactive | GPR119 ag inactive
N#Cc1c(NC(=O)C2COc3ccccc3O2)sc2c1CCN(Cc1ccccc1)C2 (stereo not drawn)	none
COc1ccc(N2CCN(CCCNC(=O)Nc3cc(OC)ccc3OC)CC2)cc1	none
COC(=O)c1ccc(CN2C(=O)CSC2=O)cc1	none
